Test results taken from PubChem BioAssay (NCI).
Several values for one entry are separate records, joined by “and”; a condition that tells them apart may be missing. Equal values may be shown once. This is part of a sample that, as a whole, favours compounds with a hit. Of some 83,000 tested, about 20% had one in any assay.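 For each line, cells grew in 96-well plates with the test compound present at a single concentration for 48 hours.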 The source holds several records for some structures; these can differ, active in one and inactive in another. Activity calls are given as the source filed them. The calls were made as follows: active = growth percent below 10; inactive = the rest.

Experiments:
Experiment in all cases: NCI-60 one-dose screen, 48 h (100 = growth as untreated, 0 = no growth, -100 = all killed)
Conditions in all cases: 10 µM unless noted
[1] = tested on: HCT-15 colon
[2] = tested on: HT29 colon
[3] = tested on: SNB-19 CNS
[4] = tested on: U251 CNS
[5] = tested on: PC-3 prostate
[6] = tested on: SK-MEL-5 melanoma
[7] = tested on: UACC-62 melanoma
[8] = tested on: LOX IMVI melanoma
[9] = tested on: SK-MEL-28 melanoma
[10] = tested on: SNB-75 CNS

Measured: growth

CC1(C)[C@@H](OC(=O)CCC(=O)O)CC[C@]2(C)[C@H]3C(=O)C=C4[C@@H]5C[C@@](C)(C(=O)O)CC[C@]5(C)CC[C@@]4(C)[C@]3(C)CC[C@@H]12
104% (inactive) and -50.8% (active): [8]
103% (inactive) and -8.67% (active): [2]
105% (inactive) and -82.7% (active): [6]
105% (inactive) and -66% (active): [9]
103% (inactive) and -28.4% (active): [5]
110% (inactive) and -91.2% (active): [4]
106% (inactive) and -80% (active): [7]
101% (inactive) and -39.6% (active): [1]
102% (inactive) and -3.23% (active): [3]

Cc1cc(=O)[nH]c(O)c1C#N
inactive: [1] 98% and 107% | [2] 109% and 116% | [10] 72.5% and 96.7% | [3] 98.4% and 94.7% | [5] 114% and 102% | [6] 100% and 106% | [7] 97.7% and 96.5% | [8] 98.5% and 97.1% | [9] 98.2% and 157%

Clc1ccc(SSc2ccc(Cl)cc2)cc1
97.6% (inactive) and 7.12% (active): [8]
inactive: [1] 98.8% and 92.4% | [2] 98.1% and 98.2% | [3] 93.7% and 89.2% | [4] 93.4% and 61% | [5] 87.3% and 46.5% | [6] 105% and 73.3% | [7] 96.9% and 95.8% | [9] 96.9% and 103%

CC(C)(C)c1ccc(O)c(CNC2CCCCC2)c1
inactive: [1] 108% and 84.5% | [2] 79.1% and 95.2% | [10] 86% and 82.8% | [3] 89.2% and 90.9% | [5] 82.5% and 83.8% | [6] 92.6% and 79.2% | [7] 96.6% and 79.7% | [8] 86.2% and 97.6% | [9] 105% and 98.3%

CC1(c2ccc3ccccc3c2)CCC(=O)O1 (stereo not given)
inactive: [1] 107% | [10] 100% | [3] 106% | [4] 99.9% | [5] 97.9% | [6] 105% | [7] 95.7% | [8] 93.1% | [9] 102%

COc1ccc2c(=O)cc(-c3ccccc3)[nH]c2c1
inactive: [1] 22.6% and 19.2% | [3] 29.6% and 27% | [4] 12.2% and 15.6% | [5] 18.5% and 19.4% | [6] 21.5% and 12.7% | [7] 38.4% and 20% | [8] 48.3% and 49% | [9] 39.3% and 70.8%
active: [2] -3.3% and 5.55%

OC1CCC(Oc2cccc3cnc(Nc4ccc5nc[nH]c5c4)nc23)CC1 (stereo not given)
5.3% (active) and 81% (inactive): [1]
6.32% (active) and 39.2% (inactive): [8]
5.62% (active) and 66.4% (inactive): [9]
-4.06% (active) and 46.2% (inactive): [7]
3.2% (active) and 27.7% (inactive): [4]
-22.7% (active) and 37.5% (inactive): [10]
9.42% (active) and 41.1% (inactive): [3]
-6.41% (active) and 47.6% (inactive): [6]
3.19% (active) and 35.5% (inactive): [5]

COc1ccc(NC(=S)Nc2ccccn2)cc1
inactive: [1] 98.6% | [2] 107% | [3] 98.9% | [4] 93.6% | [5] 97.2% | [6] 98.9% | [7] 103% | [8] 89.8% | [9] 110%

Clc1ccc(NC(Nc2ccc(Cl)cc2)C(Cl)(Cl)Cl)cc1
9.46% (active) and 62.8% (inactive): [7]
inactive: [1] 65.6% and 88.7% | [2] 101% and 98.4% | [3] 104% and 112% | [4] 95% and 110% | [5] 91.9% | [6] 91.3% and 85.3% | [8] 74.5% | [9] 105% and 114%

CCC(=O)C(CC)c1cccc(OC)c1 (stereo not given)
inactive: [1] 103% | [10] 76.7% | [3] 111% | [4] 99.4% | [5] 98.8% | [6] 101% | [7] 108% | [8] 100% | [9] 106%

Nc1ccccc1Nc1ccccc1
inactive: [1] 86.8% and 83.1% | [10] 106% and 90.7% | [3] 97.9% and 105% | [4] 89.3% and 86.7% | [5] 87.6% and 91.7% | [6] 89.5% and 94.7% | [7] 98.8% and 99.3% | [8] 85.1% and 87% | [9] 109% and 101%

CC(=O)c1ccccc1O
inactive: [1] 112% and 105% and 223% | [10] 107% and 93% and 97.7% | [3] 102% and 105% and 94.1% | [4] 108% and 98.7% and 104% | [5] 102% and 83.5% and 91.7% | [6] 100% and 102% | [7] 101% and 105% | [8] 100% and 92.7% and 103% | [9] 103% and 91.7% and 109%

O=S(=O)(Nc1ccccc1)C1CCCCC1
inactive: [1] 109% and 102% | [10] 86.7% and 94.7% | [3] 101% and 107% | [4] 109% and 102% | [5] 92.6% and 105% | [6] 110% | [7] 92.6% and 105% | [8] 109% and 95.5% | [9] 110% and 108%

Cc1cc(O)c2c(c1)C(=O)c1cc(O)cc(O)c1C2=O
inactive: [1] 98.9% and 92.2% | [2] 105% and 99.6% | [3] 82.5% and 94.2% | [4] 92.1% and 88.1% | [5] 67% and 77.9% | [6] 48.9% and 59.9% | [7] 60.7% and 83.6% | [8] 84.6% and 86.5% | [9] 87.7%

CN1CCN(CCC=C2c3ccccc3Sc3ccc(S(=O)(=O)N(C)C)cc32)CC1
inactive: [1] 46.4% and 59.2% | [5] 52.7% and 61.6% | [6] 26.4% and 69.1% | [8] 15.9% and 40.7%
active: [2] 4.86% and 4.22% | [7] -42.7% | [9] -54.1% and -73.3%

NC(=O)c1ccccc1OCC(O)CO (stereo not given)
inactive: [1] 98.1% | [2] 105% | [3] 102% | [4] 99.5% | [5] 103% | [6] 101% | [7] 98.5% | [8] 104% | [9] 105%

Cc1ncsc1CCO
inactive: [1] 111% and 106% | [2] 101% and 95.6% | [3] 108% and 103% | [5] 103% and 98.3% | [6] 109% and 98.2% | [7] 111% and 95.5% | [8] 97.6% and 103% | [9] 116% and 104%
